Source: PubChem
FAK inh: FAK (human) kinase inhibition; Q05397; biochemical FAK kinase activity assay; inhibition, %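 (tested at 7 µM)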; actives 0.84% (n = 97,000); AID 727; in the data active = inhibition above about 19%;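 note: 0% = DMSO and 100% = reference compound high control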
Target sequence (Q05397 whole entry, looked up): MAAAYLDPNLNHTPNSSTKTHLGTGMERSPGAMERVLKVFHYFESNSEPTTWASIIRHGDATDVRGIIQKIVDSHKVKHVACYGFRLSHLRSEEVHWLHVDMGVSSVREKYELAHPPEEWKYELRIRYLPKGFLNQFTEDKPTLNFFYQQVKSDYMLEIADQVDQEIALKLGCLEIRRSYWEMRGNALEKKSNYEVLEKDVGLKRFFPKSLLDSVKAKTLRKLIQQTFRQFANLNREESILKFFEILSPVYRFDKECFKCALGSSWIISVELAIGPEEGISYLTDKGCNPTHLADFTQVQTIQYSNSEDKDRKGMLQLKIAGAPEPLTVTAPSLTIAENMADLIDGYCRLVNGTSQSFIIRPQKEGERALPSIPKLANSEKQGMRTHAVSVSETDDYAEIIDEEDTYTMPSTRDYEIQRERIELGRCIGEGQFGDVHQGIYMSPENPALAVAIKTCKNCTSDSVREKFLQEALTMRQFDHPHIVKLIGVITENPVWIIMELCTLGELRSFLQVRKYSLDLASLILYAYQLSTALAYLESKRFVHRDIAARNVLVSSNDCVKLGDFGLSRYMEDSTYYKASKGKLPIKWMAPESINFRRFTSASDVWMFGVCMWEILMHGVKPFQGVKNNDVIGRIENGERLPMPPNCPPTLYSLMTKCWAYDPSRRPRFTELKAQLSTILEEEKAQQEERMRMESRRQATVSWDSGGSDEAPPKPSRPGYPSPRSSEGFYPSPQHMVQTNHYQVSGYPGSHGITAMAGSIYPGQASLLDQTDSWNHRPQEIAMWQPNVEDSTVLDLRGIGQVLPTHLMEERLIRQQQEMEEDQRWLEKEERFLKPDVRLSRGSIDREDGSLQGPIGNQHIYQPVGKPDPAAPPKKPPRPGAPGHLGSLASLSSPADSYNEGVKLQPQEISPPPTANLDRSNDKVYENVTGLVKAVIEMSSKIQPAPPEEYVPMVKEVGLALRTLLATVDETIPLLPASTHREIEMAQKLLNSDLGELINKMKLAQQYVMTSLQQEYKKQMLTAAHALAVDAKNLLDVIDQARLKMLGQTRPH
CD11b adhes inh: inhibitors of human CD11b/CD18 binding to fibrinogen; AID 1497; K562 CD11b/CD18 adhesion to fibrinogen, ATPlite luminescence; Mn2+ added to activate the integrin; actives 0.54% (n = 93,000); inhibition, % at 10 µM;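 active = primary inhibition of 50% or more at 10 µM, then 40% or more on retest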
CD11b adhes enh: CD11b/CD18-fibrinogen binding enhancement. P05107+P11215. K562 CD11b/CD18 adhesion to fibrinogen, ATPlite luminescence. activation, % at 10 µM. actives 0.07% (n = 93,000). AID 1499;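 active = 10 µM primary screen giving 50% or more activity, confirmed by 40% or more on retest at that dose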
MMP13 inh: blocks human MMP13 activity. P45452. MMP-13 fTHP FRET cleavage, Mca fluorescence. inhibition, % at 4 µM. actives 0.07% (n = 65,000);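 active = inhibition above the mean of compound-free control plate wells plus 3 SD, cut at about 14% in these data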;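 note: 0% = DMSO wells and 100% = wells with reference MMP-13 inhibitor after basal subtraction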
* hit, by the source's call; · = no result shown. Hits are enriched below; roughly 1.1% of the tested compounds scored in any of these assays.

SMILES | FAK inh | CD11b adhes inh | CD11b adhes enh | MMP13 inh
CCN1CCN(c2ncnc3c2cnn3-c2ccccc2)CC1 | 0 | 5 | 6 | -6
Nc1cc(-c2ccccc2)nn1S(=O)(=O)c1ccc(F)cc1 | 5 | 63* | -2 | ·
COC(=O)c1ccc(NS(=O)(=O)c2cccc3cccnc23)cc1 | -2 | -6 | -3 | ·
c1ccc(N2CCN(Cc3ccnc4ccccc34)CC2)cc1 | 3 | 76* | -8 | -3
CC(C)Cc1csc(NC(=O)c2ccc(Cl)cc2)c1C(=O)O | · | 100* | -7 | ·
Cc1cc(Nc2ccccc2)nc(NCc2ccccc2)n1 | · | 100 | -10 | ·
CC1=CC(C)(C)N(S(=O)(=O)c2ccc(C)cc2)c2ccc(C)cc21 | 0 | 76* | -5 | ·
CCCCCCc1cc2cc(-c3nnc(-c4ccccc4O)o3)c(=O)oc2cc1O | · | 98* | -2 | -17
CCCn1c(CNc2ccc(Br)cc2)nc2ccccc21 | 10 | 62* | -3 | 1
CS(=O)(=O)N(CC(=O)NC1CCCC1)Cc1ccc(Cl)cc1 | -1 | 3 | 3 | ·
Oc1csc(Cc2nc(-c3ccc(-c4ccccc4)cc3)cs2)n1 | -1 | -2 | 161* | ·
CC(=O)Nc1ccccc1OCC(=O)c1cc(C)n(Cc2cccs2)c1C | · | 102* | -12 | -2
COc1cc(C)c(Br)cc1S(=O)(=O)NCc1ccccc1 | -3 | -17 | 6 | ·
Cc1cc(C(=O)CSc2nc3ccc(Cl)cc3[nH]2)c(C)n1CC1CCCO1 (stereo not drawn) | 0 | 83* | -6 | ·
Cc1ccccc1C(=O)Nc1nc(=S)ss1 | 6 | 100* | -11 | ·
Cc1ccccc1OCCN1C(=O)NC2(CCc3ccccc32)C1=O (stereo not drawn) | -1 | · | · | 5
Cc1ccc(C)c(N(CC(=O)NC2CCCC2)C(=O)CCCC(=O)Nc2ccccn2)c1 | · | 0 | -1 | -2
COC(=O)Cc1ccc(NC(=O)c2ccc(C(C)(C)C)cc2)cc1 | 0 | 59* | -8 | ·
COc1ccc(C(=O)c2ccccc2)c2c(O)ccc(C(=O)c3ccccc3)c12 | 2 | 51* | -3 | ·
Cc1nn(-c2ccccc2)c(Cl)c1C(=O)Nc1nnc(C2CCCCC2)s1 | 1 | · | · | ·
Cc1ccccc1OCCCCc1c(C)n[nH]c1C | 9 | 90* | -6 | 3
CCOc1ccc(-n2c(-c3ccccc3)c[n+]3c2CCCCC3)cc1 | · | 80* | -4 | ·
Nc1nc(Nc2ccc(Cl)cc2)nc2ccccc12 | 0 | 85* | -4 | ·
O=S(=O)(Nc1ccc(S(=O)(=O)N2CCCCC2)cc1)c1ccc(Br)s1 | -5 | 91* | -11 | 2
S=C(Nc1ccccc1)N1N=CCC1c1ccccc1 (stereo not drawn) | 9 | 72* | -4 | ·
SMILES | FAK inh | CD11b adhes inh | CD11b adhes enh | MMP13 inh
O=C(Cc1ccccc1F)Nc1nc(-c2cccs2)cs1 | 2 | 34 | -4 | 4
Cc1nc(=O)c(-c2ccccc2)c(C)n1-c1ccc(O)c(C(=O)O)c1 | · | -3 | -1 | -6
COc1ccc2nc(NC(=S)N(C)C)sc2c1 | -1 | 60* | -4 | ·
Cc1ccc2nc(SCC(=O)Nc3nnc(SCC(N)=O)s3)[nH]c2c1 | 1 | -9 | 0 | ·
CCC(CO)[n+]1c(C)cc(/C=C2\Sc3ccccc3N2Cc2ccccc2)cc1C (stereo not drawn) | · | 103* | -7 | ·
COC(=O)c1ccc(/C=N\NC(=O)c2ccc(C)cc2Cl)cc1 | 0 | · | · | ·
CCC(=O)Nc1nc(C)c(-c2csc(Nc3ccc(S(=O)(=O)Nc4cc(C)on4)cc3)n2)s1 | 0 | -12 | 0 | ·
O=C1C2C(C(=O)N1/N=C/c1cc(Br)cc([N+](=O)[O-])c1O)C1C=CC2C12CC2 (stereo not drawn) | -4 | 66* | -5 | ·
O=C(N/N=C/c1ccc(O)cc1O)/C(=C/c1ccccc1)CCO | · | -11 | 0 | ·
Cc1ccc(S(=O)(=O)NCC(=O)OCC(=O)NC(=O)c2cccn2C)cc1 | 2 | 8 | -5 | ·
O=C(NC(=S)Nc1nc2c(s1)CSc1ccccc1-2)c1ccccc1 | -5 | 22 | -5 | ·
N#Cc1c(NC(=O)c2ccccc2Cl)n(Cc2ccccc2)c2nc3ccccc3nc12 | · | 100* | -6 | ·
CCOC(=O)N1CCN(S(=O)(=O)c2cc(OCC(=O)NC3CCCCC3)c(C)cc2Cl)CC1 | 2 | 0 | -1 | ·
CCOCCCn1c(SCC(=O)NCc2ccco2)nc2c(sc3ccccc32)c1=O | 1 | 56* | 0 | ·
Cc1cc(N2CCN(c3nc4ccccc4s3)CC2)n2ncnc2n1 | -1 | 74* | -12 | 0
COCCNC(=O)C(OC(=O)CC1Sc2ccccc2NC1=O)c1ccncc1 (stereo not drawn) | -1 | -8 | 2 | 0
CCn1ncc(Br)c1C(=O)Nc1ccccc1C(=O)OC | 53* | · | · | ·
CCOC(=O)c1ccc(NC(=O)c2ccc(C)c(S(=O)(=O)N3CCOCC3)c2)cc1 | -1 | 84* | -8 | ·
Cc1ccc(-c2cccc(OC(=O)c3ccccc3F)c2)cc1 | 4 | · | · | ·
N#Cc1c(C(F)(F)F)cc(-c2ccccc2Cl)[nH]c1=O | -9 | 62* | -2 | ·
CCOc1c(Cl)cc(C(=O)Nc2ccccc2C(=O)O)cc1Cl | -2 | 89* | -12 | ·
O=C(Cc1cccs1)Nc1nnc(CCc2ccccc2)s1 | 1 | -17 | 3 | 5
O=C(Nc1c(C(=O)N2CCOCC2)cnn1-c1ccccc1)c1ccco1 | 2 | 48 | 3 | -3
COCCN1Cc2cccc(C(=O)Nc3ccc4c(c3)OCCO4)c2C1=O | 4 | -1 | 0 | 17*
COc1cccc(NC2c3ccccc3C(=O)N2Cc2ccco2)c1 (stereo not drawn) | 6 | -11 | -1 | 1
SMILES | FAK inh | CD11b adhes inh | CD11b adhes enh | MMP13 inh
O=C(Nc1ncc(Br)s1)C(Cc1ccccc1)n1cccc1 (stereo not drawn) | -3 | 79* | -7 | 1
COC(=O)c1sc(NC(=O)c2cc(-c3ccccc3)nc3ccccc23)c(C#N)c1C | -7 | 104 | -10 | ·
COc1ccc(NC(=S)NC(NC(=O)c2ccc(Cl)cc2Cl)C(Cl)(Cl)Cl)c([N+](=O)[O-])c1 (stereo not drawn) | 8 | 83* | -3 | ·
COc1ccccc1CN(Cc1nc2ccccc2c(=O)[nH]1)C(=O)Nc1ccccc1 | 6 | -20 | -1 | 4
O=C(O)c1cnc(-c2ccccc2)nc1Sc1ccc(Cl)cc1 | -10 | 90* | -12 | ·
O=[N+]([O-])c1cccc(NC(=S)NCCc2ccccc2)c1 | · | 104* | -8 | ·
CCCCn1c(CN2CCN(c3ccccc3)CC2)nc2c1c(=O)n(C)c(=O)n2C | 4 | 65* | -2 | -1
CCc1ccc(/C=C/C(=O)C2C(=O)c3ccccc3C2=O)cc1 | 2 | 95* | -11 | ·
Cc1cc(=O)[nH]c(SCC(=O)Nc2ccc(Br)cc2)c1C#N | -3 | 93* | -6 | ·
CC(C)CCNC(=O)c1ccc2c(c1)ncn2C1CCCCC1 | 1 | 2 | -2 | ·
